Values joined by “and” are separate entries in the source; they are usually repeats but may differ in a detail not shown here. Identical values can stand only once. Results filed as inconclusive are left out. Active and inactive are the calls of the source. How the source made its calls, unless noted: active means hit-call score of the fitted dose curve at least 0.9, where 1 is the maximum; inactive means score below 0.9.
Key:
[1] = CCTE_Shafer_MEA_dev_burst_rate: CCTE's Neural Network Formation Assay for Burst Rate, Shafer Lab (AID 2284042);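 on AC50: potency for loss of burst rate below DMSO control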
How it was run: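 Cells plated, treated day 0; recorded DIV 5, 7, 9, 12; fed and re-treated DIV 5, 9. Endpoint: bursts per recording time, active-electrode well mean, trapezoidal AUC, fitted in decreasing direction against DMSO baseline.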

[2] = CCTE_Shafer_MEA_dev_bursting_electrodes_number: CCTE's Neural Network Formation Assay for Number of Bursting Electrodes, Shafer Lab (AID 2284043; active means hit-call score of the fitted dose curve at least 0.9, where 1 is the maximum;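 further: potency is for loss of bursting electrodes relative to DMSO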)
How it was run: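 Primary rat cortical neurons were cultured on PEI-coated 48-well MEA plates (16 electrodes/well) and exposed from plating through day 12, with compound renewed at feeds on DIV 5 and 9. Electrodes bursting ≥1 per 2 min were counted on DIV 5, 7, 9, 12; trapezoidal AUC taken.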

[3] = CCTE_Shafer_MEA_dev_per_burst_interspike_interval: CCTE's Neural Network Formation Assay for Burst Interspike Interval, Shafer Lab (AID 2284044);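 on AC50: potency for a decrease of within-burst interspike interval below DMSO level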
How it was run: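 Readout is the average time between spikes inside single-electrode bursts, taken as a well mean across bursting electrodes. Cortical neurons from rat developed networks on MEA plates under continuous 12-day exposure; recordings on days 5, 7, 9 and 12 were integrated by trapezoidal AUC.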

[4] = CCTE_Shafer_MEA_dev_burst_duration_mean: CCTE's Neural Network Formation Assay for Mean Burst Duration, Shafer Lab (AID 2284045);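 on AC50: curve fitted for loss meaning shorter burst duration than DMSO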
How it was run: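 Primary rat cortical neurons on PEI-coated 16-electrode MEA wells, exposed from plating through day 12 with compound renewed at DIV 5 and 9; spontaneous activity recorded days 5, 7, 9, 12. Well-mean burst duration collapsed as trapezoidal AUC, fitted for loss versus DMSO.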

[5] = CCTE_Shafer_MEA_dev_interburst_interval_mean: CCTE's Neural Network Formation Assay for Mean Interburst Interval, Shafer Lab (AID 2284046);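 further: well-mean interburst interval of bursting electrodes as AUC over four recording days; curve fitted for decrease in interburst interval relative to DMSO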
How it was run: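 Developing rat cortical networks on 48-well MEAs receive compound from the day of plating. Burst intervals from each active electrode are averaged per well, and AUC over the recording days is fitted in the negative direction against DMSO.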

[6] = CCTE_Shafer_MEA_dev_inter_network_spike_interval_mean: CCTE's Neural Network Formation Assay for Mean Inter-network Spike Interval, Shafer Lab (AID 2284047)
How it was run: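 Rat cortical cultures, 1.5 x 10^5 cells/well on 48-well MEA plates; continuous exposure days 0–12, medium and compound refreshed DIV 5, 9. Mean time between consecutive network-spike peaks; AUC across DIV 5/7/9/12; DMSO baseline, negative fitting direction.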

[7] = CCTE_Shafer_MEA_dev_network_spike_number: CCTE's Neural Network Formation Assay for Number of Network Spikes, Shafer Lab (AID 2284048);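 on AC50: fit as a loss of signal meaning fewer network spikes than DMSO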
How it was run: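 Primary rat cortical neurons were seeded at 1.5 x 10^5 cells/well on PEI-coated 16-electrode MEA wells with laminin, exposed from plating day 0, compound renewed at DIV 5 and 9. Network spikes were recorded on days 5, 7, 9, 12 and summarized as trapezoidal AUC versus DMSO.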

[8] = CCTE_Shafer_MEA_dev_network_spike_peak: CCTE's Neural Network Formation Assay for Mean Number of Electrodes in Network Spike, Shafer Lab (AID 2284049);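 on AC50: fitted for loss of signal meaning fewer electrodes in network spikes than DMSO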
How it was run: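 Continuous 12-day exposure of rat cortical cultures, starting at plating, on MEA plates. Endpoint: electrodes participating in network-spike peaks, AUC across DIV 5–12, DMSO as negative control.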

[9] = CCTE_Shafer_MEA_dev_per_network_spike_spike_number_mean: CCTE's Neural Network Formation Assay for Mean Number of Spikes in a Network Spike, Shafer Lab (AID 2284053);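 on AC50: fitted as decrease in spikes per network spike relative to DMSO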
How it was run: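 Continuous twelve-day exposure of developing rat cortical networks grown over 16 microelectrodes per well; spontaneous firing is captured at four time points, and the per-network-spike spike number is integrated over development by trapezoidal AUC.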

[10] = CCTE_Shafer_MEA_dev_LDH: CCTE's Lactate Dehydrogenase Assay for Cytotoxicity in the Neural Network Formation Assay, Shafer Lab (AID 2284068; active means hit-call score of the fitted dose curve at least 0.9, where 1 is the maximum;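 further: exposure for twelve days from plating with re-dosing on DIV 5 and 9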)
How it was run: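 Cytotoxicity companion to network-formation recordings: rat cortical neurons received compound over 12 days of development, re-dosed at DIV 5 and 9 feeds. Viability was inferred from LDH enzyme activity relative to DMSO.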

[11] = CCTE_Shafer_MEA_acute_AB: CCTE's Alamar Blue Assay for Cytotoxicity in the Neural Acute Assay, Shafer Lab (AID 2284069; active means hit-call score of the fitted dose curve at least 0.9, where 1 is the maximum;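 further: active compounds lower the viability signal compared with DMSO wells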)
How it was run: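 Metabolic activity in chemically exposed rat cortical neurons (MEA cultures, day 13/15 post-plating) measured via CellTiter Blue resazurin reduction, 544/590 nm fluorescence; fitted relative to DMSO, with signal loss indicating reduced viability.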

[12] = CCTE_Shafer_MEA_dev_AB: CCTE's Alamar Blue Assay for Cytotoxicity in the Neural Network Formation Assay, Shafer Lab (AID 2284083; active means hit-call score of the fitted dose curve at least 0.9, where 1 is the maximum;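 further: twelve days of exposure from plating with re-dosing on DIV 5 and 9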)
How it was run: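 Fluorescent resazurin reduction serves as the viability read-out, with DMSO as negative control and baseline. Cells were primary rat cortical neurons grown on MEA plates and dosed from day 0 to day 12, treatment renewed on DIV 5 and 9.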

[13] = CCTE_Shafer_MEA_acute_LDH: CCTE's Lactate Dehydrogenase Assay for Cytotoxicity in the Neural Acute Assay, Shafer Lab (AID 2284086; active means hit-call score of the fitted dose curve at least 0.9, where 1 is the maximum;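 further: active means LDH release rises above DMSO vehicle level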)
How it was run: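 Primary rat cortical neurons on 48-well MEA plates, treated on day 13 or 15 post-plating. After the 40-min recording with compound, medium LDH release was read by absorbance at 490 nm. Gain of signal was fitted against DMSO negative control.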

[14] = CCTE_Shafer_MEA_dev_correlation_coefficient_mean: CCTE's Neural Network Formation Assay for Mean Correlation Coefficient, Shafer Lab (AID 2284093);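 on AC50: well mean pairwise spike train correlation integrated as AUC over recording days 5 to 12; potency fitted for loss of correlation relative to DMSO vehicle wells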
How it was run: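 Read-out: well-mean correlation coefficient of spike trains between electrode pairs, collapsed over four recording days as trapezoidal area-under-the-curve. Developing rat cortical neuron networks grown on MEAs received test chemical continuously from plating.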

[15] = molecular target: Estrogen receptor (Homo sapiens) (UniProt P03372); assay: CCTE_Deisenroth_AIME_384WELL_LUC_Shift: CCTE's 384-well Estrogen Receptor Transactivation Assay with AIME metabolic competence data shift (ERTA luciferase; difference in metabolism positive and negative), Deisenroth Lab (AID 2284041);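 further: shift is response with S9 minus without S9 so positive means metabolism raised ER signal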
Sequence of Estrogen receptor (Homo sapiens) (P03372 whole entry, looked up): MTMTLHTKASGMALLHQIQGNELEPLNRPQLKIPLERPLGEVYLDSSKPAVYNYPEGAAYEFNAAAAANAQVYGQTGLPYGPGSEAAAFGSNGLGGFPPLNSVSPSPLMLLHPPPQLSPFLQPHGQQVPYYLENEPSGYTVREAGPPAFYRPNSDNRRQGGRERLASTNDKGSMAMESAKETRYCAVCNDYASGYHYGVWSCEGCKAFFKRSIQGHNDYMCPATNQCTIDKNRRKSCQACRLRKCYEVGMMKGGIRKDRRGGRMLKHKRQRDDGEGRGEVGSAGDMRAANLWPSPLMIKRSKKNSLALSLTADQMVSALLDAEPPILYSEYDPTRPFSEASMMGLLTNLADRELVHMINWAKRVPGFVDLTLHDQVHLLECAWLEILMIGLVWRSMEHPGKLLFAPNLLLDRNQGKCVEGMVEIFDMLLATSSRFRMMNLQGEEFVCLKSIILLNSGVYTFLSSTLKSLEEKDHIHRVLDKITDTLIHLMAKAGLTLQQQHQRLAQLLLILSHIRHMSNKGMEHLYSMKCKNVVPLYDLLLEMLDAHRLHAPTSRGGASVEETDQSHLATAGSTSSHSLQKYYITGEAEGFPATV
How it was run: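 Here, parent compounds undergo 2 h phase I metabolism by PB/BNF-induced rat S9 before 24 h transactivation in VM7Luc4E2 cells; the curve models S9-positive minus S9-negative response over a 10-point series.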

[16] = UKN2_HCS_IMR90_neural_migration: University of Konstanz (UKN) Leist Lab Neural Crest Cell Migration Assay in human induced IMR90 Pluripotent Stem Cells (UKN2) (AID 2284204); conditions: actives raise or lower the signal
How it was run: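 iPSC-derived IMR90 neural crest cells on PLO/laminin/fibronectin were seeded around silicone stoppers; after stopper removal, migration in N2-S medium with EGF and FGF ran 24 h before 24 h chemical exposure. Calcein-AM/Hoechst high-content imaging; bidirectional fit versus DMSO.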

Measured: AC50

[Cl-].[Cl-].[Hg+2]
active: [1] 923 nM | [2] 0.539 µM | [3] 0.869 µM | [4] 0.881 µM | [5] 0.318 µM | [7] 444 nM | [8] 0.641 µM | [9] 0.894 µM | [10] 0.929 µM | [11] 32.6 µM | [12] 0.559 µM | [13] 30.6 µM | [14] 0.66 µM
inactive: [6]

O=C(Nc1ccccc1)c1ccccc1I
active: [15] 6.87 µM

CC(C)COC(=O)c1ccccc1C(=O)OCC(C)C
inactive: [1] | [4] | [6] | [7] | [11] | [13] | [16]
active: [2] 13.8 µM | [3] 23.2 µM | [5] 12.8 µM | [8] 15.9 µM | [9] 13.6 µM | [10] 23.6 µM | [12] 24.8 µM | [14] 13.9 µM

Clc1ccc(C(c2ccc(Cl)cc2)C(Cl)Cl)cc1
inactive: [4] | [6] | [11] | [13]
active: [1] 8680 nM | [2] 6.19 µM | [3] 8.24 µM | [5] 8.61 µM | [7] 1980 nM | [8] 4.03 µM | [9] 4.95 µM | [10] 5.96 µM | [12] 5.14 µM | [14] 3.89 µM

[O-][Cl+]O
active: [4] 15 µM
not listed: [2] | [11] | [13] | [16]
inactive: all other assays above

CCCCCOC(=O)c1ccccc1C(=O)OCCCCC
inactive: [15] | [11]

Cc1ccc([N+](=O)[O-])cc1
inactive: [15]

CCOc1cccc(C2(N3CCN(c4ccccc4)CC3)CCC(C)CC2)c1 (stereo unspecified)
inactive: [15]

Clc1ccc(C(c2ccc(Cl)cc2)C(Cl)(Cl)Cl)cc1
inactive: [4] | [6] | [11] | [13]
active: [1] 7.69 µM and 6.09 µM | [2] 3.96 µM and 6.35 µM | [3] 7.74 µM and 9.33 µM | [5] 7.67 µM and 9 µM | [7] 2.58 µM and 2.86 µM | [8] 3.55 µM and 6.68 µM | [9] 6.95 µM and 5.75 µM | [10] 4.07 µM and 6.5 µM | [12] 3.88 µM and 8.94 µM | [14] 3 µM and 4.07 µM

O=C(Oc1ccc(Br)cc1)N1CCN2CCC1CC2
inactive: [15] | [13]
